# Source: PubChem BioAssay (NCATS)
# Calls of active or inactive are those of the source. Calls follow the shape of the dose curve; as a rule, active = well fitted inhibition curve with a large enough effect; inconclusive = small, poorly fitted or top-dose-only effect; inactive = no such curve, though single readings can be large or run the other way.
# Molecular target: Pyruvate kinase (Leishmania mexicana) (UniProt Q27686)
# Test: qHTS Validation Assay for Inhibitors of Leishmania Mexicana Pyruvate Kinase (AID 945)
# Conditions: purified L. mexicana pyruvate kinase, enzyme activity, E451W mutant enzyme; series mostly up to 57.5 µM
# From the text: NIH Molecular Libraries Screening Centers Network [MLSCN]
# NIH Chemical Genomics Center [NCGC]
# PI names: Malcom Walkinshaw, Hugh Morgan and Linda Gilmore
# University of Edinburgh, Edinburgh, UK
# Species of Leishmania are responsible for a wide spectrum of diseases throughout the tropics and subtropics, ranging from self-healing ulcers to highly disfiguring lesions and serious, often lethal visceral diseases, such as kala-azar. In Leishmania spp. it has been shown that both sugar uptake and gluconeogenesis are necessary to synthesize sufficient hexose-phosphate required for the production of glycoconjugates and the intracellular polysaccharide mannan which are essential for both replication and virulence of the parasites. Therefore, most of the enzymes participating in glycolysis and gluconeogenesis are expected to be essential (Naderer et al., 2006). The assay described here targets pyruvate kinase from Leishmania mexicania (LmPYK) that was obtained as a highly purified preparation from the University of Edinburgh (E451W mutant was provided). A 1536 well assay protocol was set up and validated by screening the LOPAC library in triplicate as an eight point concentration-titration series using the qHTS platform developed at the NCGC.
# NCGC Assay Protocol Summary:
# Three uL of substrate mix (final concentrations, 50 mM imidazole pH 7.2, 50 mM KCl, 7 mM MgCl2, 0.5 mM PEP, 0.1 mM ADP, 0.01% Tween 20, 0.05% BSA) was dispensed into white solid medium binding Greiner 1536 well plates. 23 nL of compound were delivered by a pin tool and 1 uL of enzyme mix (final concentration, 0.2 nM LmPYK, 50 mM imidazole pH 7.2, 0.05% BSA) was added. Plates were covered with stainless steel gasket-lined lids and incubated at room temperature for 1 hour. Two uL of detection and kinase stop mix (PKLight, Lonza) was added, and luminescence read by a ViewLux (Perkin Elmer) at 2 second exposure/plate using 2x binning. Controls on each plate were as follows: column 1, sixteen-point titration (1:2 dilutions) in duplicate the LmPK activator LOPAC-C8145 beginning at 57 uM final concentration; column 2, sixteen-point titration (1:2 dilutions) in duplicate activator LOPAC-S4063 beginning at 57 uM final concentration; column 3, column 4 DMSO only. Data were normalized to the neutral control (column 3).
# Pyruvate kinase (Leishmania mexicana), sequence (Q27686 2-499 E452W): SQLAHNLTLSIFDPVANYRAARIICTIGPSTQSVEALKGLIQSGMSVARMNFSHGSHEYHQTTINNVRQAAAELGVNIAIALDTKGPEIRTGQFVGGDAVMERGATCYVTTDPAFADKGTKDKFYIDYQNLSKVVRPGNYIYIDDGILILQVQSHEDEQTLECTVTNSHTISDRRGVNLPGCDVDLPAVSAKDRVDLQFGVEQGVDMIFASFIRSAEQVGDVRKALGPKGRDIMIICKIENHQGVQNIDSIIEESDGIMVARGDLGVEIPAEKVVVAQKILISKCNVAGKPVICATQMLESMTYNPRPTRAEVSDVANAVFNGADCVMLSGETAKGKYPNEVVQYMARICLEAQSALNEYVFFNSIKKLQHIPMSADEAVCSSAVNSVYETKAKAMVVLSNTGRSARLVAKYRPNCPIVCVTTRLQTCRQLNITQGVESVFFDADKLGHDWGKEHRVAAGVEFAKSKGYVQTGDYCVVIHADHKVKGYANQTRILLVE
row,SMILES,outcome
1,CCCN1CCO[C@@H]2c3cc(O)ccc3OC[C@H]21,inactive
2,CNCCc1c[nH]c2ccc(O)cc12,inactive
3,CC1=NN=C(c2ccc(N)cc2)c2cc3c(cc2C1)OCO3,inactive
4,O=C(O)Cc1cnc[nH]1,inactive
5,NCCc1c[nH]c2ccc(O)cc12,inactive
6,Clc1cnc(Oc2ccc(Oc3ncc(Cl)cc3Cl)cc2)c(Cl)c1,inactive
7,c1ccc(CCCN2CCN(CCOC(c3ccccc3)c3ccccc3)CC2)cc1,inactive
8,NCc1cc(=O)[nH]o1,inactive
9,O=C(O)CC[N+](=O)[O-],inactive
10,Cc1nccc2c1[nH]c1ccccc12,inactive
11,CNCCc1ccc(O)c(O)c1,inactive
12,Cn1cnc(CCN)c1,inactive
13,NC(N)=NOCCC(N)C(=O)O (stereo unspecified),inactive
14,COc1ccc2c(c[n+](C)c3c4cc5c(cc4ccc23)OCO5)c1OC,inactive
15,CC(C)Oc1cccnc1N(C)C1CCN(Cc2ccccc2)CC1,inactive
16,CCCCc1ccc(C(=O)O)nc1,inactive

row,SMILES,outcome
1,NCCc1c[nH]c2ccccc12,inactive
2,Cc1c(C(=O)c2cccc3ccccc23)c2cccc3c2n1[C@H](CN1CCOCC1)CO3,inactive
3,C#CCOC(=O)C1=CCCN(C)C1,inactive
4,O=C1CCCN1CC#CCN1CCCC1,inactive
5,CCCN1CCC[C@H](c2cccc(O)c2)C1,inactive
6,NC(=NCCC[C@H](N)C(=O)O)N[N+](=O)[O-],inactive
7,CC[C@@]1(O)C(=O)OCc2c1cc1n(c2=O)Cc2cc3ccccc3nc2-1,inactive
8,CN[C@@H]1C[C@@H](c2ccc(Cl)c(Cl)c2)c2ccccc21,inactive
9,c1ccc2sc(C3(N4CCCCC4)CCCCC3)cc2c1,inactive
10,C[C@@H]1O[C@H](C[N+](C)(C)C)C[C@H]1O,inactive
11,S=C(NC1CCCCC1)N1CCC(c2cnc[nH]2)CC1,inactive
12,C[C@]12N[C@H](Cc3ccccc31)c1ccccc12,inactive
13,Cc1nc(-c2ccc(-c3ccc(C(=O)N4CCc5cc6c(cc54)C4(CCN(C)CC4)CO6)cc3)c(C)c2)no1,inactive
14,CC(=O)NCCc1c[nH]c2ccccc12,inactive
15,CCCN(CCC)[C@@H]1CCc2ccc(O)cc2C1,inactive
